The subject of test [1] is Vero E6 infected with SARS-CoV-2. Briefly: morphology score (similarity to uninfected cells); higher = more like uninfected cells. The conditions noted are these: 24 h.
Test [2] has the same test system. The test can be described thus: SARS-CoV-2 infection rate relative to infected DMSO; higher = more infection, active = 60 or less. The conditions noted are these: 24 h.

For the compound `Nc1nccc(Oc2ccc(NC(=O)c3c[nH]cc(-c4ccc(F)cc4)c3=O)cc2F)c1Cl` [metatinib] (10 µM), the morphology score in test [1] was determined as 0.551. The SARS-CoV-2 infection rate in test [2] was 102% (inactive).
Compound `C#C[C@]1(O)CC[C@H]2[C@@H]3CCc4cc(OC5CCCC5)ccc4[C@H]3CC[C@@]21C` [quinestrol] (10 µM) came in with a morphology score in test [1] of -0.0318. Moreover, the SARS-CoV-2 infection rate in test [2] is 102% (inactive).
On to `Cc1nnc(C(=O)NC(C)(C)c2nc(C(=O)NCc3ccc(F)cc3)c(O)c(=O)n2C)o1` [raltegravir] (10 µM), for which, in test [1], the morphology score amounted to 0.324. Besides, the SARS-CoV-2 infection rate in test [2] was 110% (inactive).
With `CCN(CC)CCNC(=O)c1cc(Cl)c(N)cc1OC` [metoclopramide] (10 µM), the morphology score in test [1] is -0.00451. Further, the SARS-CoV-2 infection rate in test [2] was 107% (inactive).
On to `C[C@H](O)[C@H](O)[C@H]1CNc2nc(N)[nH]c(=O)c2N1` [sapropterin] (10 µM), for which the morphology score in test [1] was -0.0335. Besides, the SARS-CoV-2 infection rate in test [2] is 95.5% (inactive).
On to `O=C(O)c1ccc(-c2ccc3cc(O)c(C45CC6CC(CC(C6)C4)C5)cc3c2)cc1` (10 µM), for which the morphology score in test [1] is -0.0522. The SARS-CoV-2 infection rate in test [2] is 106% (inactive).
In test [1], `CCOC(=O)C1=C(C)NC(C)=C(C(=O)OCC)C1c1ccccc1/C=C/C(=O)OC(C)(C)C` [lacidipine] (10 µM) yielded a morphology score of 0.101. The SARS-CoV-2 infection rate in test [2] is 106% (inactive).
The compound `CC(C)(CO)[C@@H](O)C(=O)NCCC(=O)O` [pantothenic-acid] (10 µM) yielded a morphology score in test [1] of 0.0324. In test [2], the SARS-CoV-2 infection rate is 110% (inactive).
The compound `CC(C)C[C@H](NC(=O)[C@@H]1CCCN1)C(=O)NCC(N)=O` [prolylleucylglycinamide] (10 µM) yielded a morphology score in test [1] of 0.103. Moreover, the SARS-CoV-2 infection rate in test [2] is 99% (inactive).
In test [1], `CCN(CC)Cc1nccn1-c1ccc([N+](=O)[O-])cc1C(=O)c1ccccc1Cl` [nizofenone] (10 µM) returned a morphology score of 0.148. Also, the SARS-CoV-2 infection rate in test [2] is 98% (inactive).
Consider `NCCCC[C@H](NC(=O)[C@@H]1CCCN1C(=O)[C@@H]1CSSC[C@H](N)C(=O)N[C@@H](Cc2ccc(O)cc2)C(=O)N[C@@H](Cc2ccccc2)C(=O)N[C@@H](CCC(N)=O)C(=O)N[C@@H](CC(N)=O)C(=O)N1)C(=O)NCC(N)=O` [lypressin] (10 µM), for which the morphology score in test [1] was determined as 0.164. In addition, the SARS-CoV-2 infection rate in test [2] is 91% (inactive).
In the same order, the values of `CN1CCC[C@@H](CC2c3ccccc3Sc3ccccc32)C1` (racemic) [metixene] (0.833333 µM) are 0.383 and 86% (inactive).
On to `Cc1oc(-c2ccccc2)nc1CCC(=O)c1ccc(CC2SC(=O)NC2=O)cc1` (stereo not drawn) [darglitazone] (10 µM), for which, in test [1], the morphology score stood at 0.276. In test [2], the SARS-CoV-2 infection rate is 98.5% (inactive).
Consider `COc1ccc(C(=O)N2CCCc3cc(C4=NNC(=O)SC4C)ccc32)cc1OC` (stereo not drawn) (0.833333 µM), for which the morphology score in test [1] is -0.177. Moreover, in test [2], the SARS-CoV-2 infection rate is 109% (inactive).
For `CN1c2c([nH]c(N)nc2=O)NC[C@@H]1CNc1ccc(C(=O)N[C@@H](CCC(=O)O)C(=O)O)cc1` [metafolin] (10 µM) the same measures were 0.0144 and 115% (inactive).
For `O=C(O)c1ccccc1-c1ccc(C(F)(F)F)cc1` [xenalipin] (10 µM) the same measures were 0.0335 and 102% (inactive).
In turn, `Cc1ccccc1C(=O)c1ccc(Nc2ccc(Br)cc2N)cc1Cl` (10 µM) came in with a morphology score in test [1] of -0.138. In test [2], the SARS-CoV-2 infection rate was 102% (inactive).
With `O=C1CNC(=O)CN1` [piperazinedione] (0.833333 µM), the morphology score in test [1] is 0.0804. The SARS-CoV-2 infection rate in test [2] was 106% (inactive).
For `Cn1ncnc1[C@H]1c2n[nH]c(=O)c3cc(F)cc(c23)N[C@@H]1c1ccc(F)cc1` [talazoparib] (0.833333 µM) the same measures were -0.223 and 113% (inactive).
For `CC#CC(=O)N1CCC[C@H]1c1nc(-c2ccc(C(=O)Nc3ccccn3)cc2)c2c(N)nccn12` [acalabrutinib] (10 µM) the same measures were -0.00394 and 108% (inactive).
`Cc1sc(C)c2c1CCC=C2c1c[nH]cn1` (10 µM) showed a morphology score in test [1] of 0.165. In test [2], the SARS-CoV-2 infection rate was 94% (inactive).
In the same order, the values of `COc1ccccc1Oc1c(NS(=O)(=O)c2ccc(C(C)(C)C)cc2)nc(-c2ncccn2)nc1OCCO` [bosentan] (10 µM) are 0.0268 and 112% (inactive).
For `CCOc1cc(N)c(Cl)cc1C(=O)NCC1CN(Cc2ccc(F)cc2)CCO1` (stereo not drawn) [mosapride] (10 µM) the same measures were 0.33 and 89.5% (inactive).
For `N[C@@H](CSC(c1ccccc1)(c1ccccc1)c1ccccc1)C(=O)O` [S-trityl-L-cysteine] (0.833333 µM) the same measures were 0.107 and 110% (inactive).
With `Cc1ncc(CO)c(CO)c1O` [pyridoxine] (10 µM), in test [1], the morphology score is 0.0823. In addition, the SARS-CoV-2 infection rate in test [2] was 108% (inactive).
In the case of `CCCCCCCCCCCCCCCCNc1ccc(C(=O)O)cc1` [cetaben] (10 µM), in test [1], the morphology score was 0.21. The SARS-CoV-2 infection rate in test [2] was 91.5% (inactive).
Turning to `C/C(=C\CNc1ncnc2[nH]cnc12)CO` [zeatin] (10 µM), in test [1], the morphology score is -0.0215. Further, the SARS-CoV-2 infection rate in test [2] was 106% (inactive).
As to `CCCCCC(=O)O[C@]1(C(C)=O)CC[C@H]2[C@@H]3CCC4=CC(=O)CC[C@]4(C)[C@H]3CC[C@@]21C` [17-hydroxyprogesterone-caproate] (10 µM), the morphology score in test [1] was determined as 0.523. The SARS-CoV-2 infection rate in test [2] was 85.5% (inactive).
For `CN(N=O)C(=O)N[C@@H](C=O)[C@@H](O)[C@H](O)[C@H](O)CO` [streptozotocin] (10 µM) the same measures were 0.0397 and 96% (inactive).

Source of the values: the supplement of paper PMC13380429.
